Data as given in PubChem BioAssay (Tox21).
“And” between values parts separate entries of the source, which are not always exact repeats. Equal values may be shown once. Inconclusive results are not listed. The source made the active and inactive calls. The call rests on the fitted dose curve; in most records, active means well fitted curve in the direction sought with a large enough effect in the repeat runs; inconclusive means weak or mixed curves; inactive means no such curve, though single readings can be large; an effect the other way counts as inactive or inconclusive.

Columns and labels:
[1] = Caspase-3/7 induction in HepG2 cells by small molecules, qHTS assay (AID 1346978); further: nearly all actives have a fitted effect of over 15% in size; further: potency means the concentration at half of the fitted maximal effect
How it was run: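 Wild-type HepG2 cells, 2,000/well, settled 5 hr at 37 C and 5% CO2, then compound-treated for 17 hr; caspase-3/7 activity read by luminescent Caspase-Glo 3/7 after 30 min at room temperature.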

[2] = Caspase-3/7 induction in CHO-K1 cells by small molecules, qHTS cell viability counter screen (AID 1346979); further: nearly all actives have a fitted effect of over 35% in size; further: potency means the concentration at half of the fitted maximal effect
How it was run: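 CellTiter-Fluor viability check, qHTS format: wild-type CHO-K1, 16hr compound treatment, 1hr reagent incubation, fluorescence read.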

[3] = Caspase-3/7 induction in CHO-K1 cells by small molecules, qHTS assay (AID 1346980); further: nearly all actives have a fitted effect of over 15% in size
How it was run: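 Wild-type CHO-K1 cells exposed to compounds for 17hr at 37 C, 5% CO2. Caspase-3/7 activity then measured by Caspase-Glo 3/7 luminescence after 30min at room temperature.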

[4] = Caspase-3/7 induction in HepG2 cells by small molecules, qHTS cell viability counter screen (AID 1346981); further: nearly all actives have a fitted effect of over 30% in size; further: potency means the concentration at half of the fitted maximal effect
How it was run: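 Steps: seed 2,000 HepG2 cells per well; incubate 5 hr at 37 C; pin-add compounds in DMSO; incubate 16 hr; add CellTiter-Fluor; after 1 hr at 37 C and 5% CO2, read fluorescence.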

[5] = biological target: Nuclear receptor subfamily 1 group I member 2 (Homo sapiens) (UniProt O75469); test: Human pregnane X receptor (PXR) small molecule agonists, qHTS assay (AID 1346982); further: nearly all actives have a fitted effect of over 35% in size; further: potency means the concentration at half of the fitted maximal effect
How it was run: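 Agonist mode qHTS: PXR-Luc HepG2 cells plated 5 hr before DMSO-dissolved compounds were pinned in, cultured 24 hr at 37 C, 5% CO2; ONE-Glo luminescence readout.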

[6] = biological target: Cytochrome P450 2D6 (Homo sapiens) (UniProt P10635); test: Cytochrome P450 Family 2 Subfamily D Member 6 (CYP2D6) small molecule antagonists: luciferase reporter qHTS assay (AID 1671196); further: nearly all actives have a fitted effect of over 50% in size; further: potency means the concentration at half of the fitted maximal effect
How it was run: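 P450-Glo format: CYP2D6 converts a proluciferin substrate to luciferin in an NADPH-driven reaction lasting 1 h at room temperature. Light output, proportional to CYP2D6 activity, reflects interference by test chemicals.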

[7] = biological target: Cytochrome P450 2C19 (Homo sapiens) (UniProt P33261); test: Cytochrome P450 Family 2 Subfamily C Member 19 (CYP2C19) small molecule antagonists: luciferase reporter qHTS assay (AID 1671197); further: nearly all actives have a fitted effect of over 65% in size; further: potency means the concentration at half of the fitted maximal effect
How it was run: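 Enzyme-substrate mix with proluciferin substrate (P450-Glo CYP2C19 system) preincubated with compounds 10 min at room temperature; NADPH regeneration solution added, 37C for 1 h; detection reagent stops reaction, luminescence read after 20 min. Ketoconazole positive control.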

Measured: Potency

Sequence of Cytochrome P450 2D6 (Homo sapiens) (P10635 whole entry, looked up): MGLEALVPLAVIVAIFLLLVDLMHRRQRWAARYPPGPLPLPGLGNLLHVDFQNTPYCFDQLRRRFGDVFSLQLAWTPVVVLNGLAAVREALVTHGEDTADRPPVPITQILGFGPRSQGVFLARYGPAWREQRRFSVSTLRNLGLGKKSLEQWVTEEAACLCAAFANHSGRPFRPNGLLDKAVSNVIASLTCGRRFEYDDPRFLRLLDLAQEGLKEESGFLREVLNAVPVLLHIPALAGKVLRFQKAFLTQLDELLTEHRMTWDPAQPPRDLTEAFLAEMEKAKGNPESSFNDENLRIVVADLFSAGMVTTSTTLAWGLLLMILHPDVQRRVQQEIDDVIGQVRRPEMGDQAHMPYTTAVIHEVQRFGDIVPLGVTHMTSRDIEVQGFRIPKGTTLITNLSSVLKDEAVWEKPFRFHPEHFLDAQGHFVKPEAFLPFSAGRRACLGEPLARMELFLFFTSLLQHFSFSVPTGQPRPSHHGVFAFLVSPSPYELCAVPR
Sequence of Cytochrome P450 2C19 (Homo sapiens) (P33261 whole entry, looked up): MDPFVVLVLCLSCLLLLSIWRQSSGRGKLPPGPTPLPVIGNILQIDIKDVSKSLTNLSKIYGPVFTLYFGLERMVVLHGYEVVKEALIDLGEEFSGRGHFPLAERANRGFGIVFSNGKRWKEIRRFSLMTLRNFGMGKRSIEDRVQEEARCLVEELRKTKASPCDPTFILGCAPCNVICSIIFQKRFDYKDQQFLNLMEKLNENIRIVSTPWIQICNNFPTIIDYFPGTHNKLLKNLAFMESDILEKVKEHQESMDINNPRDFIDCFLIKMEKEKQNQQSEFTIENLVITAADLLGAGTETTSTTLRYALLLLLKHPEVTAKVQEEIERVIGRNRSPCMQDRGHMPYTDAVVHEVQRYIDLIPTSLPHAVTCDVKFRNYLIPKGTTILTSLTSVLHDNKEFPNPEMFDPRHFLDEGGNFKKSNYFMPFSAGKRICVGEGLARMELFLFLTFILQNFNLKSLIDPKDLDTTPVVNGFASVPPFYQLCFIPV
Sequence of Nuclear receptor subfamily 1 group I member 2 (Homo sapiens) (O75469 whole entry, looked up): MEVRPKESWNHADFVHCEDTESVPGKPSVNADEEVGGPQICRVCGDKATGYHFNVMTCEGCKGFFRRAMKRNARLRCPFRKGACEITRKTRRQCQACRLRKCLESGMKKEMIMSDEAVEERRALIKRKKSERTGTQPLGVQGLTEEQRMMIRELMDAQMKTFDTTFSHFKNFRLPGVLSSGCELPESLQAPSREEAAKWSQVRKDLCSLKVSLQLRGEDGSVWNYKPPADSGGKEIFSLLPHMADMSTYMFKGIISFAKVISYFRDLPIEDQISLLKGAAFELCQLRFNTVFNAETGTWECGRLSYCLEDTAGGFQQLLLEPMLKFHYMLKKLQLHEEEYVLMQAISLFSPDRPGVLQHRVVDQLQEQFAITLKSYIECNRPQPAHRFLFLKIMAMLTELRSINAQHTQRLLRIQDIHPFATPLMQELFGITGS

C/C=C/CO
inactive: all assays above

CCCC(O)C(O)CO (stereo unspecified)
inactive: all assays above

CCCCCCCCCCCCOC(=O)c1cc(O)c(O)c(O)c1
inactive: [3]
active: [1] 60.9 µM and 68.6 µM | [2] 9.65 µM and 7.7 µM | [4] 60.9 µM | [5] 24.2 µM and 21.7 µM | [6] 28.2 µM and 31.7 µM | [7] 25.1 µM and 20 µM

COC(=O)CC(C)CCC=C(C)C (stereo unspecified)
inactive: all assays above

CCC1CCCCC1
inactive: all assays above

CC1=CP(=O)(c2ccccc2)CC1 (stereo unspecified)
inactive: all assays above

O=C1C=CC(=O)N1c1ccccc1
active: [2] 9.69 µM | [4] 61.1 µM | [6] 39.9 µM | [7] 20 µM
inactive: [1] | [3] | [5]

CCO[Si](C)(C)OCC
inactive: all assays above

COc1cccc(OC)c1O
active: [6] 6.33 µM | [7] 39.9 µM
inactive: all other assays above

O=C[C@H](O)[C@H](O)[C@H](O)CO
inactive: all assays above

CC1=CCC(=O)O1
inactive: all assays above

CSc1c(Cl)c(Cl)c(Cl)c(Cl)c1Cl
active: [5] 68.2 µM
inactive: all other assays above

CC(C)(C)C1=CC(=O)C=C(C(C)(C)C)C1=O
active: [7] 3.17 µM
inactive: all other assays above

CN1CN(C)CN(C)C1
inactive: all assays above

CC(=O)O[C@@H]1C[C@@H]2CC[C@@]1(C)C2(C)C
inactive: all assays above

CC1CCCNC1 (stereo unspecified)
active: [6] 39.1 µM
not listed: [5]
inactive: all other assays above

CN(C)c1ccc(N=NS(=O)(=O)O)cc1
inactive: [1] | [3]
active: [2] 33.8 µM | [4] 25 µM | [5] 21.7 µM | [7] 0.421 µM

CC(=O)c1ccccc1N
not listed: [6]
inactive: all other assays above

CCCCN(C)C
not listed: [6]
inactive: all other assays above

Cc1ccc(O)cn1
not listed: [6]
inactive: all other assays above

CC[N+](CC)(CC)Cc1ccccc1
active: [6] 35.6 µM
inactive: all other assays above

NC(=O)c1ccccc1N
active: [7] 35.8 µM
not listed: [6]
inactive: all other assays above

O=CC1CC1
not listed: [6]
inactive: all other assays above

CC(=O)Nc1ccc(O)cc1
not listed: [6]
inactive: all other assays above

CCCCCCCCCCCCCOP(=O)(O)O
active: [7] 79.6 µM
not listed: [6]
inactive: all other assays above

C=CC/C=C/C/C=C/C/C=C/C
not listed: [6]
inactive: all other assays above

OCCC(O)CO (stereo unspecified)
not listed: [6]
inactive: all other assays above

CC1(C)C(=O)N(Br)C(=O)N1Br
not listed: [6]
inactive: all other assays above

OCCCCl
inactive: all assays above
